Data reported in PubChem BioAssay (Tox21).
Values without a mark were called inactive. Records with an inconclusive call do not appear. Entries that show only a call come without a potency. The source made the active and inactive calls. Unless noted, the call rests on the fitted dose curve.

Legend:
[1] = biological target: Acetylcholinesterase (Homo sapiens) (UniProt P22303); experiment: Acetylcholinesterase (AChE) small molecule antagonists: enzyme-based qHTS assay (AID 1347397); conditions: Potency: AChE enzyme activity inhibition; outcome: AChE enzyme activity inhibition; further: nearly all actives have a fitted effect of over 55% in size; further: potency means the concentration at half of the fitted maximal effect
Chain of Acetylcholinesterase (Homo sapiens) (P22303 whole entry, looked up): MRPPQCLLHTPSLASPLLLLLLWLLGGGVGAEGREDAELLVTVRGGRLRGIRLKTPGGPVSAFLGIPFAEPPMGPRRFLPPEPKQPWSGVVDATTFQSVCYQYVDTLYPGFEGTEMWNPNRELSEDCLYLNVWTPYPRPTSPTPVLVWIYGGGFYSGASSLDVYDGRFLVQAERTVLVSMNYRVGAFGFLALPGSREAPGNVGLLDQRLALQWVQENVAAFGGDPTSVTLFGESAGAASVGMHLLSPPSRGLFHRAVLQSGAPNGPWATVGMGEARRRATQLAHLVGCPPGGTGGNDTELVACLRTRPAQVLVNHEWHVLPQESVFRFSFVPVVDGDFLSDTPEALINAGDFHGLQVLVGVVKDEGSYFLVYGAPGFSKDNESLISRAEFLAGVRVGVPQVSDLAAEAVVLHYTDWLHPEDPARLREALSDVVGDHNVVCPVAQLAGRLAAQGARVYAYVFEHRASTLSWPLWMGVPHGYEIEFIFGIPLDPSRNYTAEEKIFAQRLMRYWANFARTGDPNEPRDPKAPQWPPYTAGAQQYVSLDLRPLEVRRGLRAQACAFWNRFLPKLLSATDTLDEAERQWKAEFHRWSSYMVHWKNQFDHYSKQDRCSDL
How it was run: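 Human recombinant acetylcholinesterase; substrate acetylthiocholine; thiocholine quantified with DTNB (colorimetric). Compound preincubation 30 min RT; reaction 10 min RT.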

[2] = biological target: Acetylcholinesterase (Homo sapiens) (UniProt P22303); experiment: Acetylcholinesterase (AChE) small molecule antagonists: fluorescence cell-based qHTS assay (AID 1347398); conditions: Potency: AChE activity; outcome: AChE activity; further: nearly all actives have a fitted effect of over 50% in size; further: potency means the concentration at half of the fitted maximal effect
How it was run: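 Thiocholine generated from acetylthiocholine by SH-SY5Y cell AChE is detected with Thiolite Green (Ex/Em 490/520 nm) after 40 min at room temperature, following 30 min compound pretreatment at 37 C.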

[3] = biological target: Acetylcholinesterase (Homo sapiens) (UniProt P22303); experiment: Acetylcholinesterase (AChE) small molecule antagonists: enzyme-based qHTS assay with human liver microsomes (AID 1347399); conditions: Potency: qHTS inhibition; outcome: qHTS inhibition; further: nearly all actives have a fitted effect of over 60% in size
How it was run: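 Recombinant human AChE (50 mU/mL in the enzyme mix) and human liver microsomes (0.25 mg/mL final) were preincubated with compound and NADPH (0.25 mg/mL final) for 30 min at 37 C. Acetylthiocholine/DTNB was then added; thiocholine was read colorimetrically after 10 min at room temperature.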

Aromatase (Homo sapiens) = Aromatase (Homo sapiens) (UniProt P11511); experiment: qHTS assay to identify aromatase inhibitors (AID 743083; active means well fitted inhibition curve with a large enough effect in the repeat runs; further: series mostly up to about 70 µM; nearly all actives have a fitted effect of over 55% in size)
Chain of Aromatase (Homo sapiens) (P11511 whole entry, looked up): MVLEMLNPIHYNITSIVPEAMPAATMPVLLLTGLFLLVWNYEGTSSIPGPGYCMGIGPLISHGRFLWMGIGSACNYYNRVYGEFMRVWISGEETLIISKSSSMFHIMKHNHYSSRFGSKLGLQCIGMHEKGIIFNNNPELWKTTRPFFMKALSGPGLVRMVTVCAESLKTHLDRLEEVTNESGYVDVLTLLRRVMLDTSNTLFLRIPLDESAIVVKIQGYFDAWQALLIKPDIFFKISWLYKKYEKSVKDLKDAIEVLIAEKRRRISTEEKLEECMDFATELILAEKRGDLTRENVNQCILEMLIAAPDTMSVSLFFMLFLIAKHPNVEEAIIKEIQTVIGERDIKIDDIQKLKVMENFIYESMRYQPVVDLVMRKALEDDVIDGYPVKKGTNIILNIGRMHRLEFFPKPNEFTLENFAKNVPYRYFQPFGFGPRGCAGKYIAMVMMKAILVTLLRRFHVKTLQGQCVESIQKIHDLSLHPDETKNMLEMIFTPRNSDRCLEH

CC(=O)Oc1cc2c(s1)CCN(C(C(=O)C1CC1)c1ccccc1F)C2 (stereo not drawn)
Potency [1]: inactive | Potency [2]: inactive | Potency [3]: inactive

COc1cc2ncnc(Nc3ccc(F)c(Cl)c3)c2cc1OCCCN1CCOCC1
Potency [1]: inactive | Potency [3]: inactive

CC(C)C[C@@H]1[C@H](c2ccccc2)OC(=O)N1CCCN1CCCCCC1
Potency [1]: inactive | Potency [3]: inactive

COc1ccc(-n2nc(C(F)F)cc2-c2ccc(S(C)=O)cc2)cc1 (stereo not drawn)
Potency [1]: inactive | Potency [3]: inactive

Cc1c(C)n(CCN(C)C)c2ccc(C(=O)OCCN(C)C)cc12
Potency [1]: inactive | Potency [3]: inactive

N#C/C(=C1\SCC(c2ccccc2Cl)S1)n1ccnc1 (stereo not drawn)
Potency [1]: inactive | Potency [3]: inactive

Cc1nc(Nc2ncc(C(=O)Nc3c(C)cccc3Cl)s2)cc(N2CCN(CCO)CC2)n1
Potency [1]: inactive | Potency [3]: inactive

CC(C)=CCC1=C(O)c2ccccc2C(=O)C1=O
Potency [1]: inactive | Potency [3]: inactive

OCCC1CCCCN1 (stereo not drawn)
Potency [1]: inactive | Potency [2]: inactive | Potency [3]: inactive

c1ccc2c(CC3=NCCN3)cccc2c1
Potency [1]: inactive | Potency [3]: inactive

CCCC[P+](C)(CCCC)CCCC
Potency [1]: inactive | Potency [3]: inactive

CCCCCCCCCCCC[N+](C)(C)CCCCCCCCCCCC
Potency [1]: 28.3 µM (active) | Potency [2]: 63.3 µM (active) | Potency [3]: inactive

CN(C(=O)CCCOc1ccc2[nH]c(=O)ccc2c1)C1CCCCC1
Potency [1]: inactive | Potency [3]: inactive

CC(C)(C)c1ccc(N)cc1
Potency [1]: inactive | Potency [2]: inactive | Potency [3]: inactive

CCCC1CCOC(C)S1 (stereo not drawn)
Potency [1]: inactive | Potency [2]: inactive | Potency [3]: inactive

c1ccc(-c2ccc(-c3ccccc3)cc2)cc1
Potency (Aromatase (Homo sapiens)): inactive | activity change, negative = inhibition [1]: 0% [at 23.6 µM] | activity change, negative = inhibition [2]: 6.58% [at 23.8 µM] | activity change, negative = inhibition [3]: 0.417% [at 23.6 µM]

CC1CC(=O)NN=C1c1ccc(NCC(C)(C)NCC(O)COc2cc(Cl)ccc2C#N)cc1 (stereo not drawn)
Potency [1]: inactive | Potency [3]: inactive

NCC1(Cc2noc(=O)[nH]2)CCCCC1
Potency [1]: inactive | Potency [2]: inactive | Potency [3]: inactive

Cc1nc(-c2ccc(Cl)cc2)oc1COC(C)(C)C(=O)O
Potency [1]: inactive | Potency [2]: inactive | Potency [3]: inactive

C=CC(=O)OCC[N+](C)(C)C
Potency [1]: inactive | Potency [3]: inactive

Cc1cc(O)c(C(C)(C)C)cc1C(C)(C)C
Potency [1]: inactive | Potency [2]: inactive | Potency [3]: inactive

NC(N)=NN=C(/C=C/c1ccc([N+](=O)[O-])o1)/C=C/c1ccc([N+](=O)[O-])o1
Potency [1]: inactive | Potency [2]: inactive | Potency [3]: inactive

COc1c(C)c2c(c(O)c1C/C=C(\C)CCC(=O)O)C(=O)OC2
Potency [1]: inactive | Potency [3]: inactive

Cc1cc(=O)oc2cc(N(C)C)ccc12
Potency [1]: inactive | Potency [3]: inactive

NC(=O)C(c1ccccc1)(c1ccccc1)[C@@H]1CCN(CCc2ccc3c(c2)CCO3)C1
Potency [1]: inactive | Potency [3]: inactive

Cc1cc(O)ccc1N
Potency [1]: inactive | Potency [3]: inactive

NC1(c2ccc(-c3nc4ccn5c(=O)[nH]nc5c4cc3-c3ccccc3)cc2)CCC1
Potency [1]: inactive | Potency [3]: inactive

Cc1ccc(O)c([C@H](CCN(C(C)C)C(C)C)c2ccccc2)c1
Potency [1]: inactive | Potency [3]: inactive

CC(C)C(=O)Nc1cccc(C2CN3CCSC3=N2)c1 (stereo not drawn)
Potency [1]: inactive | Potency [3]: inactive

O=C1C=CC(=O)N1
Potency [1]: inactive | Potency [3]: inactive

CCC1=C[C@@H]2CN(C1)Cc1c([nH]c3ccccc13)[C@@](C(=O)OC)(c1cc3c(cc1OC)N(C)[C@H]1[C@@](O)(C(=O)OC)[C@H](OC(C)=O)[C@]4(CC)C=CCN5CC[C@]31[C@@H]54)C2
Potency [1]: inactive | Potency [3]: inactive

c1ccc2c(c1)CCCC2C1=NCCN1 (stereo not drawn)
Potency [1]: inactive | Potency [3]: inactive

CCCn1cc[n+](C)c1C
Potency [1]: inactive | Potency [3]: inactive

c1cc2c3c(c1)ccc1cccc(c13)C2
Potency [1]: inactive | Potency [3]: inactive

O=C(CCCN1CCN(c2ccccn2)CC1)c1ccc(F)cc1
Potency [1]: inactive | Potency [3]: inactive

CN(C)CCC=C1c2ccccc2C=Cc2ccccc21
outcome [1]: inactive | outcome [3]: inactive

O=C1NC2CCCCN2C12CCN(CCCN1c3ccccc3CCc3ccc(Cl)cc31)CC2 (stereo not drawn)
Potency [1]: inactive | Potency [3]: inactive

CCCCN(CCCC)CCCOC(=O)c1ccc(N)cc1
Potency [1]: inactive | Potency [3]: inactive

C1CCC(C(CC2CCCCN2)C2CCCCC2)CC1 (stereo not drawn)
Potency [1]: inactive | Potency [3]: inactive

CN1CCC(=C2c3ccccc3CCc3sccc32)CC1
Potency [1]: inactive | Potency [3]: inactive

C[C@@H]1CCC[C@H](C)N1CCCC(O)(c1ccccc1)c1ccccn1 (stereo partly drawn)
Potency [1]: inactive | Potency [3]: inactive

CN1CCN(c2cc3c(nn2)Oc2ccccc2N3C)CC1
activity change, negative = inhibition [1]: -13.5% [at 23.6 µM] | activity change, negative = inhibition [3]: 1.76% [at 23.6 µM]

O=[N+]([O-])c1cccc(S(=O)(=O)NCCNS(=O)(=O)c2cccc([N+](=O)[O-])c2)c1
Potency [1]: inactive | Potency [3]: inactive

CN1CCN2c3ccccc3Cc3ccccc3C2C1 (stereo not drawn)
Potency [1]: inactive | Potency [3]: inactive

Clc1ccc2c(c1)CCc1cccnc1C2=C1CCNCC1
Potency [1]: inactive | Potency [3]: inactive

CC(=O)Oc1ccc(C(c2ccc(OC(C)=O)cc2)c2ccccn2)cc1
Potency [1]: inactive | Potency [3]: inactive

Cc1ccc(C(=O)C(C)CN2CCCCC2)cc1 (stereo not drawn)
Potency [1]: inactive | Potency [3]: inactive

NS(=O)(=O)c1cc2c(cc1C(F)(F)F)NCNS2(=O)=O
Potency [1]: inactive | Potency [3]: inactive

C/C=C1/C(=O)C[C@H]2[C@@H]3CCC4=CC(=O)CC[C@]4(C)[C@H]3CC[C@]12C
Potency [1]: inactive | Potency [3]: inactive

O=C1CC2(CCCC2)CC(=O)N1CCCCN1CCN(c2ncccn2)CC1
Potency [1]: inactive | Potency [3]: inactive

CN1C(=O)N(c2ccccc2Br)Cc2cnc(Nc3ccc4c(c3)OCC(CO)O4)nc21 (stereo not drawn)
Potency [1]: inactive | Potency [3]: inactive

CN(C)CCC[C@@]1(c2ccc(F)cc2)OCc2cc(C#N)ccc21
Potency [1]: inactive | Potency [3]: inactive

CCCCCCC[N+](CC)(CC)CCCCc1ccc(Cl)cc1
Potency [1]: inactive | Potency [3]: inactive

CC1(C)S[C@@H]2[C@H](NC(=O)C(c3ccccc3)S(=O)(=O)O)C(=O)N2[C@H]1C(=O)O (stereo partly drawn)
Potency [1]: inactive | Potency [3]: inactive

O=C1CCN(c2ccccc2)N1
Potency [1]: inactive | Potency [3]: inactive

COCCOc1cc2cc(C(=O)NC3CCN(C(C)C)CC3)n(CC(=O)Nc3ccc(Cl)cn3)c2cn1
Potency [1]: inactive | Potency [3]: inactive

C[C@@H]1C[C@H]2[C@@H]3C[C@H](F)C4=CC(=O)C(Cl)=C[C@]4(C)[C@@]3(F)[C@@H](O)C[C@]2(C)[C@@]1(O)C(=O)CO
Potency [1]: inactive | Potency [3]: inactive

CCN(CC)CCNC(=O)c1ccc(NC(C)=O)cc1
Potency [1]: inactive | Potency [3]: inactive

COc1cc(NC(C)CCCN)c2ncccc2c1 (stereo not drawn)
Potency [1]: inactive | Potency [3]: inactive

CO/N=C1\CN(c2nc3c(cc2F)c(=O)c(C(=O)O)cn3C2CC2)CC1CN (stereo not drawn)
outcome [1]: inactive | outcome [3]: inactive

Oc1ccc(C(O)CNCCCCCCNCC(O)c2ccc(O)c(O)c2)cc1O (stereo not drawn)
Potency [1]: inactive | Potency [3]: inactive
